ssDAF12 agonist: activates DAF-12 receptor from parasite S. stercoralis | activation, % at 6.8 µM | HEK293 ssDAF-12/GRIP1 lit1-tk-luc reporter, luminescence; % of 3 µM dafachronic acid response | 1% of 370,000 active | AID 652126;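 active = activation above the mean over all tested compounds plus 3 SD, cut at about 0.9% in these data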
hgDAF12 agonist: hgDAF-12 agonism, primary luciferase screen; HEK293 GAL4-hgDAF12 UAS-luciferase reporter, agonist luminescence; normalized to butyrate control; activation, % at 6.8 µM; 1.8% of 370,000 active; AID 687014;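 active = activation above a cutoff set at the mean of all screened compounds plus 3 SD, cut at about 10% in these data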
DAX1 inh-1: inhibitors of human orphan nuclear receptor DAX1 (NR0B1); P51843; HEK293 Gal4-DAX1 luciferase reporter, luminescence; inhibition, % at 6.75 µM; 0.99% of 340,000 active; AID 504766;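 active = inhibition above the mean over all tested compounds plus 3 SD, cut at about 4.2% in these data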;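 note: inhibition shows as a rise in luminescence from relieved DAX1 repression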
Target sequence (P51843 207-470 limits assumed): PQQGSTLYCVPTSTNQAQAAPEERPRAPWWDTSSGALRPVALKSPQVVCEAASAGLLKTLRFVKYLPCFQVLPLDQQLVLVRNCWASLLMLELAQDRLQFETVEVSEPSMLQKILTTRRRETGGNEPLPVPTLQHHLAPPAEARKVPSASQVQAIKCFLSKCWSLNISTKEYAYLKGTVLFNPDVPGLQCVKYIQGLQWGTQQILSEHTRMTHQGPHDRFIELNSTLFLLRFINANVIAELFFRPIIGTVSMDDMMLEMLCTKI
DAX1 inh-2: inhibitors of DAX1 repression of SF-1 activated StAR promoter | 1.1% of 370,000 active | inhibition, % at 6.8 µM | HEK293T StAR-luciferase reporter, SF-1/DAX-1 repression relief | AID 652010;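 active = inhibition above the mean over all tested compounds plus 3 SD, cut at about 3.6% in these data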;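 note: higher inhibition means more luminescence from relief of DAX-1 repression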
hcDAF12 agonist: H. contortus DAF-12 activation, primary screen | activation, % at 6.8 µM | 1.4% of 370,000 active | AID 652067 | HEK293 hcDAF-12 lit1-tk-luc reporter, luminescence; 0% DMSO, 100% Δ7-dafachronic acid;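 active = activation above the mean of all tested compounds plus 3 SD, cut at about 5.5% in these data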
Of the large screens only hits and unclear results are named; the others gave an inactive call. Most compounds without a hit are left out; they make up all but 4.1% or so of the library.

c1ccc(-c2nc(NCc3cccnc3)c3ccccc3n2)cc1	none (no result: ssDAF12 agonist, hgDAF12 agonist, DAX1 inh-2, hcDAF12 agonist)
CCOc1ccccc1C(=O)Nc1ccc(C(=O)NCC2COc3ccccc3O2)cc1 (centres undefined)	none (no result: DAX1 inh-1)
COc1cc2ccccc2cc1C(=O)Nc1ccc(N2CCN(C)CC2)cc1	hgDAF12 agonist 12.7
Cc1nnc(SC(C)C(=O)Nc2ccc3ccccc3c2)[nH]c1=O (centres undefined)	ssDAF12 agonist 1.3
CN(CC(=O)Nc1ccc(F)cc1)C(=O)c1ccc2ccccc2n1	hcDAF12 agonist 6.0
CCSc1ccc(-c2cc(NC=O)c3ncc(-c4cccc(C(=O)NCCN(C)C)c4)n3c2)cc1	none (no result: DAX1 inh-1)
C=CCN1[C@@H](C)COc2cc(F)ccc2S1(=O)=O	none (no result: DAX1 inh-1)
COCCCN1C(=O)[C@H](CC(=O)NCCCCc2ccccc2)[C@]2(C(=O)OC)CCCCC=C12	none (no result: DAX1 inh-1)
CC(=O)c1sc(Nc2cccc(C)c2)nc1C	none
CC(Sc1nncn1C)C(=O)Nc1ccc2ccccc2c1 (centres undefined)	DAX1 inh-1 4.6
Cc1ccc(OCC(=O)Nc2ccc(F)cc2)c([N+](=O)[O-])n1	DAX1 inh-1 7.0
O=C(N/N=C/c1cc([N+](=O)[O-])ccc1Cl)c1cnccn1	DAX1 inh-1 5.1
Cc1ccc(NC(=O)COC(=O)C2=COCCO2)cc1	none
O=C1c2ccccc2NC(c2ccco2)N1O (centres undefined)	DAX1 inh-1 4.4
CCc1ccc(Cn2c(=O)n(Cc3ccc(C(=O)NCCCOC)cc3)c(=O)c3ccccc32)cc1	none (no result: DAX1 inh-1)
Clc1ccc(-n2nnc(-c3cccnc3)n2)cc1Cl	none
C=CC(=O)NC1CCCCN(CC)C1=O (centres undefined)	none (no result: DAX1 inh-1)
O=C(NCCc1ccc2c(c1)OCCO2)c1ccccc1F	hgDAF12 agonist 12
CC1=NN(c2ccccc2)C(=O)C1C(=O)C(=O)Nc1ccc(F)cc1 (centres undefined)	hgDAF12 agonist 10.7, DAX1 inh-2 4.3
CCCCCc1nnc(NC(=O)C2COc3ccccc3O2)s1 (centres undefined)	hcDAF12 agonist 5.6
Cc1cccc(C)c1N/C=C/c1onc(C)c1[N+](=O)[O-]	none
Nc1cc(C(=O)N2CCN(c3ccc([N+](=O)[O-])cc3)CC2)ccc1N1CC2CC(C1)c1cccc(=O)n1C2 (centres undefined)	none
Cc1cc(O)c(C=Nc2ccc(Cl)cn2)c(=O)o1	none
O=C(CCCc1ccccc1)Nc1cccc(C(=O)O)c1	hgDAF12 agonist 12, DAX1 inh-2 4.5
Cc1nc(N[C@@H](Cc2c[nH]c3ccccc23)C(=O)O)c2oc3ccccc3c2n1	hcDAF12 agonist 5.9 (no result: DAX1 inh-1)
CC(=O)Oc1oc(-c2ccccc2)nc1/C=N/c1ccccn1	DAX1 inh-1 5.1
Cc1ccc(-c2nnc(SCC#CCOC(=O)c3cccs3)o2)cc1	none
O=C(NCCc1ccccc1)c1[nH]c(C(F)(F)F)nc1-c1ccccc1	ssDAF12 agonist 1.2 (no result: DAX1 inh-1)
CC1CCN(C(=O)c2ccccc2SCC(=O)NCC2CCCCC2)CC1	none
CCOc1cc(C(=O)N(C)CC(=O)Nc2cccc(F)c2)ccc1OCC(=O)N1CCCCC1	ssDAF12 agonist 1.3
Oc1ccccc1C=NN=C1c2ccccc2-c2ccccc21	ssDAF12 agonist 2.1
O=C(CN1C(=O)C2CCCCC2C1=O)OCn1nnc2ccccc2c1=O (centres undefined)	DAX1 inh-1 6.4
CC1=NN(c2ccccc2)C(=O)C1C(=O)c1ccccc1 (centres undefined)	none
O=C1CC(N2CCN(c3ccccn3)CC2)C(=O)N1c1ccc(F)cc1 (centres undefined)	ssDAF12 agonist 1.7 (no result: DAX1 inh-1)
O=C(c1cccc(Br)c1)c1coc2ccc(O)cc12	hgDAF12 agonist 13
Cc1cccn2c(=O)c3cc(C(=O)N4CCCC(C)C4)sc3nc12 (centres undefined)	ssDAF12 agonist 1.2
C#CCCN([C@@H](CC(C)C)C(=O)OC)S(=O)(=O)c1ccccc1Br	none (no result: DAX1 inh-1)
Cc1ccccc1CN1CCCCC(NC(=O)Cc2cccs2)C1=O (centres undefined)	none (no result: DAX1 inh-1)
COc1cc2c(cc1OC)C(=Cc1ccc(N(C)C)cc1)C=C2	none
CC(C)C(=O)N=c1sc2cc(F)cc(F)c2n1C	none
c1ccc(Cn2c(SCC3CCCCC3)nnc2-c2cccnc2)cc1	none (no result: DAX1 inh-1)
Cc1c(C(=O)NNC(=O)c2ccccc2O)oc2ccccc12	hcDAF12 agonist 5.8
CCOC(=O)C1=C(C)N(CCCC(=O)NCc2ccc3c(c2)OCO3)C(=O)NC1c1ccc(Br)cc1 (centres undefined)	none (no result: DAX1 inh-1)
CCOC(=O)C(C)(C)Sc1nc2c(cnn2-c2ccc(F)cc2)c(=O)[nH]1	none
O=C(CNS(=O)(=O)c1ccc(F)cc1)Nc1ccccc1	none
C/C(=N/NC(=O)c1cccs1)c1ccc(NC(=O)COc2ccc(Cl)cc2)cc1	hgDAF12 agonist 11.9, DAX1 inh-1 4.7
O=C(O)C(O)Cc1c[nH]c2ccccc12 (centres undefined)	DAX1 inh-1 4.7
COc1ccc(N2CCCC2)c(NC(=O)COc2ccccc2Cl)c1	ssDAF12 agonist 1.5
O=C(CSc1nnc(-c2cccc(F)c2)o1)N1CCOCC1	none
O=C(c1ccccc1)c1cnc(-c2ccc(Cl)cc2)s1	hgDAF12 agonist 12.3, DAX1 inh-1 5.0
O=C(Nc1nc2ccc([N+](=O)[O-])cc2s1)c1ccco1	DAX1 inh-2 4.2 (no result: DAX1 inh-1)
O=C1C(C=NCc2cccnc2)=C(O)c2ccccc21	hgDAF12 agonist 12
CCOC(=O)CNC(=O)CSc1nc(C)cc(C)c1C#N	none
COCc1[nH]nc2c1C(c1ccc(F)cc1)N(Cc1ccccc1)C2=O (centres undefined)	none (no result: DAX1 inh-1)
N/C(=N\OC(=O)c1ccc([N+](=O)[O-])cc1Cl)c1ccccn1	ssDAF12 agonist 1.1, hcDAF12 agonist 6.1
Cc1sc2c(c1C)C(=O)NC(c1ccccc1F)N2 (centres undefined)	none
NS(=O)(=O)c1ccc(Nc2nc3ccccc3nc2NS(=O)(=O)c2cccc([N+](=O)[O-])c2)cc1	DAX1 inh-1 5.0
CCOC(=O)CNC(=O)c1c2c(nc3ccccc13)CCCC2	ssDAF12 agonist 1.0
O=[N+]([O-])c1ccc(NCCCN2CCC(C(O)(c3ccccc3)c3ccccc3)CC2)cc1	none (no result: DAX1 inh-1)
CCC(=O)c1ccc(OCC(=O)Nc2nc(-c3cccnc3)cs2)cc1	none
COc1ccccc1NC(=O)Nc1nc(CC(=O)NCc2cccnc2)cs1	DAX1 inh-1 4.8
CCCC1CCC2(CC1)CCC2OC(=S)NCc1ccc(Cl)cc1 (centres undefined)	none (no result: DAX1 inh-1, DAX1 inh-2)
CNC(=S)N(CCc1ccc(OC)c(OC)c1)C1CC(=O)N(c2ccccc2)C1=O (centres undefined)	DAX1 inh-1 5.0 (no result: ssDAF12 agonist, hgDAF12 agonist, DAX1 inh-2, hcDAF12 agonist)
C=CCn1c(SCC(=O)NCCCC)nc2scc(-c3ccco3)c2c1=O	none
Cc1ccc(Cn2cc(CN3[C@@H](CC(C)C)COc4cccc(F)c4S3(=O)=O)nn2)cc1	none (no result: DAX1 inh-1)
